Source: article PMC11006913
Changes are numbered by the printed parent chain.

Experiments:
Experiment in all cases: PBM; 200 nM protein, PBS
Details in all cases: dsDNA, one strand shown
[1] = molecular target: T1, SIX6 (Homo sapiens, UniProt O95475 114-200, L167I)
T1 sequence: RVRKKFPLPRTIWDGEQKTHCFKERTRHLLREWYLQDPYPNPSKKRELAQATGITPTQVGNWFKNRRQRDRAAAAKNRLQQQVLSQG

[2] = molecular target: T2, SIX6 (Homo sapiens, UniProt O95475 114-200, L143V)
T2 sequence: T1 sequence with L30V, I54L

[3] = molecular target: T3, SIX6 (Homo sapiens, UniProt O95475 114-200, H141N)
T3 sequence: T1 sequence with H28N, I54L

[4] = molecular target: T4, SIX6 (Homo sapiens, UniProt O95475 114-200, T165P)
T4 sequence: T1 sequence with T52P, I54L

[5] = molecular target: T5, SIX6 (Homo sapiens, UniProt O95475 114-200, L167M)
T5 sequence: T1 sequence with I54M

[6] = molecular target: T6, SIX6 (Homo sapiens, UniProt O95475 114-200, L143M)
T6 sequence: T1 sequence with L30M, I54L

[7] = molecular target: T7, SIX6 (Homo sapiens, UniProt O95475 114-200, L143I)
T7 sequence: T1 sequence with L30I, I54L

[8] = molecular target: T8, SIX6 (Homo sapiens, UniProt O95475 114-200, T165G)
T8 sequence: T1 sequence with T52G, I54L

[9] = molecular target: T9, SIX6 (Homo sapiens, UniProt O95475 114-200, T139Q)
T9 sequence: T1 sequence with T26Q, I54L

[10] = molecular target: T10, SIX6 (Homo sapiens, UniProt O95475 114-200, T165A)
T10 sequence: T1 sequence with T52A, I54L

[11] = molecular target: T11, SIX6 (Homo sapiens, UniProt O95475 114-200, L167V)
T11 sequence: T1 sequence with I54V

[12] = molecular target: T12, SIX6 (Homo sapiens, UniProt O95475 114-200)
T12 sequence: T1 sequence with I54L

[13] = molecular target: T13, SIX6 (Homo sapiens, UniProt O95475 114-200, T165I)
T13 sequence: T1 sequence with T52I, I54L

| Sequence | binding signal [1] | binding signal [2] | binding signal [3] | binding signal [4] | binding signal [5] | binding signal [6] | binding signal [7] | binding signal [8] | binding signal [9] | binding signal [10] | binding signal [11] | binding signal [12] | binding signal [13] |
| --- | --- | --- | --- | --- | --- | --- | --- | --- | --- | --- | --- | --- | --- |
| CAGGGCGC | 9.09 upbm affinity estimate (log intensity, higher = more binding, comparable within an allelic series) | 8.83 upbm affinity estimate (log intensity, higher = more binding, comparable within an allelic series) | 9.07 upbm affinity estimate (log intensity, higher = more binding, comparable within an allelic series) | 9 upbm affinity estimate (log intensity, higher = more binding, comparable within an allelic series) | 8.98 upbm affinity estimate (log intensity, higher = more binding, comparable within an allelic series) | 9.04 upbm affinity estimate (log intensity, higher = more binding, comparable within an allelic series) | 8.98 upbm affinity estimate (log intensity, higher = more binding, comparable within an allelic series) | 9.07 upbm affinity estimate (log intensity, higher = more binding, comparable within an allelic series) | 8.97 upbm affinity estimate (log intensity, higher = more binding, comparable within an allelic series) | 8.99 upbm affinity estimate (log intensity, higher = more binding, comparable within an allelic series) | 9.01 upbm affinity estimate (log intensity, higher = more binding, comparable within an allelic series) | 9.01 upbm affinity estimate (log intensity, higher = more binding, comparable within an allelic series) | 8.97 upbm affinity estimate (log intensity, higher = more binding, comparable within an allelic series) |
| ACGTATCA | 11.3 upbm affinity estimate (log intensity, higher = more binding, comparable within an allelic series) | 10.3 upbm affinity estimate (log intensity, higher = more binding, comparable within an allelic series) | 11.3 upbm affinity estimate (log intensity, higher = more binding, comparable within an allelic series) | 9.82 upbm affinity estimate (log intensity, higher = more binding, comparable within an allelic series) | 10.7 upbm affinity estimate (log intensity, higher = more binding, comparable within an allelic series) | 11.1 upbm affinity estimate (log intensity, higher = more binding, comparable within an allelic series) | 10.4 upbm affinity estimate (log intensity, higher = more binding, comparable within an allelic series) | 11.3 upbm affinity estimate (log intensity, higher = more binding, comparable within an allelic series) | 11.3 upbm affinity estimate (log intensity, higher = more binding, comparable within an allelic series) | 11.2 upbm affinity estimate (log intensity, higher = more binding, comparable within an allelic series) | 11.1 upbm affinity estimate (log intensity, higher = more binding, comparable within an allelic series) | 11.1 upbm affinity estimate (log intensity, higher = more binding, comparable within an allelic series) | 11 upbm affinity estimate (log intensity, higher = more binding, comparable within an allelic series) |
| ATGTATCA | 11.4 upbm affinity estimate (log intensity, higher = more binding, comparable within an allelic series) | 10.6 upbm affinity estimate (log intensity, higher = more binding, comparable within an allelic series) | 11.5 upbm affinity estimate (log intensity, higher = more binding, comparable within an allelic series) | 10.1 upbm affinity estimate (log intensity, higher = more binding, comparable within an allelic series) | 11 upbm affinity estimate (log intensity, higher = more binding, comparable within an allelic series) | 11.2 upbm affinity estimate (log intensity, higher = more binding, comparable within an allelic series) | 10.6 upbm affinity estimate (log intensity, higher = more binding, comparable within an allelic series) | 11.5 upbm affinity estimate (log intensity, higher = more binding, comparable within an allelic series) | 11.3 upbm affinity estimate (log intensity, higher = more binding, comparable within an allelic series) | 11.4 upbm affinity estimate (log intensity, higher = more binding, comparable within an allelic series) | 11.2 upbm affinity estimate (log intensity, higher = more binding, comparable within an allelic series) | 11.2 upbm affinity estimate (log intensity, higher = more binding, comparable within an allelic series) | 11.3 upbm affinity estimate (log intensity, higher = more binding, comparable within an allelic series) |
| AGGTGGGC | 8.98 upbm affinity estimate (log intensity, higher = more binding, comparable within an allelic series) | 8.85 upbm affinity estimate (log intensity, higher = more binding, comparable within an allelic series) | 8.88 upbm affinity estimate (log intensity, higher = more binding, comparable within an allelic series) | 8.89 upbm affinity estimate (log intensity, higher = more binding, comparable within an allelic series) | 8.86 upbm affinity estimate (log intensity, higher = more binding, comparable within an allelic series) | 8.93 upbm affinity estimate (log intensity, higher = more binding, comparable within an allelic series) | 8.92 upbm affinity estimate (log intensity, higher = more binding, comparable within an allelic series) | 8.98 upbm affinity estimate (log intensity, higher = more binding, comparable within an allelic series) | 9.06 upbm affinity estimate (log intensity, higher = more binding, comparable within an allelic series) | 8.91 upbm affinity estimate (log intensity, higher = more binding, comparable within an allelic series) | 8.91 upbm affinity estimate (log intensity, higher = more binding, comparable within an allelic series) | 8.91 upbm affinity estimate (log intensity, higher = more binding, comparable within an allelic series) | 8.94 upbm affinity estimate (log intensity, higher = more binding, comparable within an allelic series) |
| ATTGATAC | 11.4 upbm affinity estimate (log intensity, higher = more binding, comparable within an allelic series) | 10.5 upbm affinity estimate (log intensity, higher = more binding, comparable within an allelic series) | 11.5 upbm affinity estimate (log intensity, higher = more binding, comparable within an allelic series) | 9.95 upbm affinity estimate (log intensity, higher = more binding, comparable within an allelic series) | 10.8 upbm affinity estimate (log intensity, higher = more binding, comparable within an allelic series) | 11.2 upbm affinity estimate (log intensity, higher = more binding, comparable within an allelic series) | 10.5 upbm affinity estimate (log intensity, higher = more binding, comparable within an allelic series) | 11.4 upbm affinity estimate (log intensity, higher = more binding, comparable within an allelic series) | 11.2 upbm affinity estimate (log intensity, higher = more binding, comparable within an allelic series) | 11.4 upbm affinity estimate (log intensity, higher = more binding, comparable within an allelic series) | 11.2 upbm affinity estimate (log intensity, higher = more binding, comparable within an allelic series) | 11.2 upbm affinity estimate (log intensity, higher = more binding, comparable within an allelic series) | 11.2 upbm affinity estimate (log intensity, higher = more binding, comparable within an allelic series) |
| CGATACCA | 10.8 upbm affinity estimate (log intensity, higher = more binding, comparable within an allelic series) | 10 upbm affinity estimate (log intensity, higher = more binding, comparable within an allelic series) | 10.8 upbm affinity estimate (log intensity, higher = more binding, comparable within an allelic series) | 9.44 upbm affinity estimate (log intensity, higher = more binding, comparable within an allelic series) | 10.3 upbm affinity estimate (log intensity, higher = more binding, comparable within an allelic series) | 10.7 upbm affinity estimate (log intensity, higher = more binding, comparable within an allelic series) | 10.1 upbm affinity estimate (log intensity, higher = more binding, comparable within an allelic series) | 11 upbm affinity estimate (log intensity, higher = more binding, comparable within an allelic series) | 11.1 upbm affinity estimate (log intensity, higher = more binding, comparable within an allelic series) | 10.8 upbm affinity estimate (log intensity, higher = more binding, comparable within an allelic series) | 10.6 upbm affinity estimate (log intensity, higher = more binding, comparable within an allelic series) | 10.8 upbm affinity estimate (log intensity, higher = more binding, comparable within an allelic series) | 10.6 upbm affinity estimate (log intensity, higher = more binding, comparable within an allelic series) |
